# Assay results from PubChem BioAssay (Tox21).
# Where “and” joins values, the source holds several entries; their conditions need not be identical. Identical values can stand only once. Inconclusive results are not listed. A call without a number means that no potency is given here. The source holds several records for some structures; these can differ, active in one and inactive in another. Calls of active or inactive are those of the source. The call rests on the fitted dose curve; in most records, active means well fitted curve in the direction sought with a large enough effect in the repeat runs; inconclusive means weak or mixed curves; inactive means no such curve, though single readings can be large; an effect the other way counts as inactive or inconclusive.
# Legend:
# [1] = qHTS RealTime-Glo MT Cell Viability Assay in HepG2 cells - 40 hour (AID 1224870); further: nearly all actives have a fitted effect of over 50% in size
# Method in brief: (§1)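 Real-time viability: cells seeded at 600 per well together with NanoLuc and cell-permeant prosubstrate, compounds added after 5 h incubation. Luminescence tracked at 0, 8, 16, 24, 32 and 40 h of exposure.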
# [2] = A CellTox Green Cytotoxicity Assay to monitor cytotoxicity in HEK293 cells - 40 hour (AID 1224871); further: nearly all actives have a fitted effect of over 45% in size
# Method in brief: (§2)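 Real-time, in one plate: 600 HEK293 cells/well with dead-cell DNA dye, pinned compound after 5 h, 37 C incubation over 40 h; viable cells give no appreciable fluorescence.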
# [3] = qHTS RealTime-Glo MT Cell Viability Assay in HEK293 cells - 16 hour (AID 1224872); further: nearly all actives have a fitted effect of over 50% in size
# Method in brief: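 Luminescence generated by NanoLuc from substrate produced by living HEK293 cells served as the viability signal. Each value reflects the reading at its stated time point during continuous 40 h compound exposure at 37 C.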
# [4] = qHTS RealTime-Glo MT Cell Viability Assay in HepG2 cells - 8 hour (AID 1224873); further: nearly all actives have a fitted effect of over 55% in size
# Method in brief: as §1
# [5] = qHTS RealTime-Glo MT Cell Viability Assay in HEK293 cells - 40 hour (AID 1224874); settings: RealTime-Glo luminescence; max response: stronger effect = lower value; further: nearly all actives have a fitted effect of over 50% in size
# Method in brief: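 Kinetic, non-lysing viability readout. Seed HEK293 (600/well) with reagent, incubate 5 h at 37 C/5% CO2, pin 23 nL compound in DMSO, incubate at 37 C, read luminescence at 0, 8, 16, 24, 32, 40 h.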
# [6] = A CellTox Green Cytotoxicity Assay to monitor cytotoxicity in HEK293 cells - 24 hour (AID 1224875); further: nearly all actives have a fitted effect of over 45% in size
# Method in brief: as §2
# [7] = A CellTox Green Cytotoxicity Assay to monitor cytotoxicity in HepG2 cells - 16 hour (AID 1224876); further: nearly all actives have a fitted effect of over 45% in size
# Method in brief: (§3)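 Cytotoxicity was tracked as dead-cell DNA fluorescence in HepG2 cells treated with test compounds at 37 C; each time-point value comes from one kinetic series spanning 0, 8, 16, 24, 32 and 40 h.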
# [8] = qHTS RealTime-Glo MT Cell Viability Assay in HepG2 cells - 32 hour (AID 1224877); further: nearly all actives have a fitted effect of over 55% in size
# Method in brief: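 Tox21 10K library screened in qHTS format on HepG2 cells carrying RealTime-Glo reagents. Compounds were added after a 5 h preincubation, and the luminescent signal from continuous culture was measured repeatedly during 40 h treatment.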
# [9] = A CellTox Green Cytotoxicity Assay to monitor cytotoxicity in HepG2 cells - 24 hour (AID 1224878); further: nearly all actives have a fitted effect of over 45% in size
# Method in brief: as §3
# [10] = A CellTox Green Cytotoxicity Assay to monitor cytotoxicity in HepG2 cells - 40 hour (AID 1224879); further: nearly all actives have a fitted effect of over 40% in size
# Method in brief: as §3
# Potency means the concentration at half of the fitted maximal effect.
Structure (SMILES),Potency [1],Potency [2],Potency [3],Potency [4],max response [5],Potency [6],Potency [7],Potency [8],Potency [9],Potency [10],Potency [5]
c1cc(OCC2CO2)ccc1Cc1ccc(OCC2CO2)cc1 (centres undefined),inactive,inactive,inactive,inactive,-28.4% (inactive),inactive,inactive,inactive,inactive,inactive,
CC(C)N(C(=O)SCC(Cl)=C(Cl)Cl)C(C)C,inactive,inactive,inactive,inactive,-12% (inactive) and 19.1% (inactive),inactive,inactive,inactive,inactive,inactive,
CC(C)(c1cc(Cl)c(O)c(Cl)c1)c1cc(Cl)c(O)c(Cl)c1,inactive,inactive,inactive,inactive,-12.2% (inactive) and -31.9% (inactive),inactive,inactive,inactive,inactive,inactive,
NC(=S)Nc1ccccc1,inactive,49.8 µM (active) and inactive,inactive,inactive,-2.05% (inactive),,49.8 µM (active) and inactive,inactive,49.8 µM (active) and inactive,55.9 µM (active) and inactive,4.98 µM (active)
CNC(=O)N(C)c1nnc(C(C)(C)C)s1,inactive,inactive,inactive,inactive,-13.1% (inactive) and 0.0487% (inactive),inactive,inactive,inactive,inactive,inactive,
NCc1cccnc1,inactive,inactive,inactive,inactive,0.404% (inactive) and -2.08% (inactive),inactive,inactive,inactive,inactive,inactive,
C[C@]12CCC(=O)C[C@@H]1CC[C@@H]1[C@@H]2CC[C@]2(C)[C@@H](O)CC[C@@H]12,inactive,43.1 µM (active) and inactive,21.6 µM (active),inactive,,inactive,inactive,inactive,inactive,,21.6 µM (active)
O=S(=O)(Oc1ccc(Cl)cc1)c1ccc(Cl)cc1,inactive,inactive,inactive,inactive,-23.5% (inactive) and -4.71% (inactive),inactive,inactive,inactive,inactive,inactive,
C=CCc1ccc(OC)cc1,inactive,inactive,inactive,inactive,-1.64% (inactive) and 2.11% (inactive),inactive,inactive,inactive,inactive,inactive,
NNC(N)=S,inactive,inactive,inactive,inactive,1.23% (inactive) and 8.52% (inactive),inactive,inactive,inactive,inactive,inactive,
Nn1cnnc1,inactive,inactive,inactive,inactive,-2.23% (inactive) and 1.89% (inactive),inactive,inactive,inactive,inactive,inactive,
Oc1cc(Cl)ccc1Oc1ccc(Cl)cc1Cl,44.7 µM (active),44.7 µM (active),22.4 µM (active) and 23.9 µM (active),22.4 µM (active) and 23.9 µM (active),,22.4 µM (active),44.7 µM (active) and 19 µM (active),25.1 µM (active),22.4 µM (active) and 21.3 µM (active),25.1 µM (active) and 23.9 µM (active),34.1 µM (active)
c1ccc(-c2cccc(-c3ccccc3)c2)cc1,inactive,inactive,inactive,inactive,-23.8% (inactive),inactive,inactive,inactive,inactive,inactive,
Nc1ccncc1,inactive,inactive,inactive,inactive,2.45% (inactive) and 3.84% (inactive),inactive,inactive,inactive,inactive,inactive,
CCCCNC(=O)n1c(NC(=O)OC)nc2ccccc21,inactive,inactive,inactive,inactive,,inactive,inactive,inactive,inactive,7.72 µM (active) and 11 µM (active),6.88 µM (active)
CCOP(=S)(OCC)O/N=C(\C#N)c1ccccc1,inactive,inactive,inactive,inactive,6.15% (inactive) and 1.47% (inactive),inactive,inactive,inactive,inactive,inactive,
COC(=O)c1sccc1S(=O)(=O)NC(=O)Nc1nc(C)nc(OC)n1,inactive,inactive,inactive,inactive,4% (inactive) and 6.48% (inactive),inactive,inactive,inactive,inactive,inactive,
CC(C)C(=O)OCC(C)(C)C(OC(=O)C(C)C)C(C)C (centres undefined),inactive,inactive,inactive,inactive,-10.2% (inactive) and 4.91% (inactive),inactive,inactive,inactive,inactive,inactive,
